Source: ChEMBL document CHEMBL4808148, “HDAC6 screening dataset using tau-based substrate in an enzymatic assay yields selective inhibitors and activators” (2021)
The campaign covered roughly 5,600 compounds. About 150 (2.7%) showed an effect of 50% or more. This is one part of a sample in which strong results are shown more often than they occur.

biological target: T1, Protein deacetylase HDAC6 (Homo sapiens) (UniProt Q9UBN7); conditions: at 10 µM
T1 sequence (whole entry): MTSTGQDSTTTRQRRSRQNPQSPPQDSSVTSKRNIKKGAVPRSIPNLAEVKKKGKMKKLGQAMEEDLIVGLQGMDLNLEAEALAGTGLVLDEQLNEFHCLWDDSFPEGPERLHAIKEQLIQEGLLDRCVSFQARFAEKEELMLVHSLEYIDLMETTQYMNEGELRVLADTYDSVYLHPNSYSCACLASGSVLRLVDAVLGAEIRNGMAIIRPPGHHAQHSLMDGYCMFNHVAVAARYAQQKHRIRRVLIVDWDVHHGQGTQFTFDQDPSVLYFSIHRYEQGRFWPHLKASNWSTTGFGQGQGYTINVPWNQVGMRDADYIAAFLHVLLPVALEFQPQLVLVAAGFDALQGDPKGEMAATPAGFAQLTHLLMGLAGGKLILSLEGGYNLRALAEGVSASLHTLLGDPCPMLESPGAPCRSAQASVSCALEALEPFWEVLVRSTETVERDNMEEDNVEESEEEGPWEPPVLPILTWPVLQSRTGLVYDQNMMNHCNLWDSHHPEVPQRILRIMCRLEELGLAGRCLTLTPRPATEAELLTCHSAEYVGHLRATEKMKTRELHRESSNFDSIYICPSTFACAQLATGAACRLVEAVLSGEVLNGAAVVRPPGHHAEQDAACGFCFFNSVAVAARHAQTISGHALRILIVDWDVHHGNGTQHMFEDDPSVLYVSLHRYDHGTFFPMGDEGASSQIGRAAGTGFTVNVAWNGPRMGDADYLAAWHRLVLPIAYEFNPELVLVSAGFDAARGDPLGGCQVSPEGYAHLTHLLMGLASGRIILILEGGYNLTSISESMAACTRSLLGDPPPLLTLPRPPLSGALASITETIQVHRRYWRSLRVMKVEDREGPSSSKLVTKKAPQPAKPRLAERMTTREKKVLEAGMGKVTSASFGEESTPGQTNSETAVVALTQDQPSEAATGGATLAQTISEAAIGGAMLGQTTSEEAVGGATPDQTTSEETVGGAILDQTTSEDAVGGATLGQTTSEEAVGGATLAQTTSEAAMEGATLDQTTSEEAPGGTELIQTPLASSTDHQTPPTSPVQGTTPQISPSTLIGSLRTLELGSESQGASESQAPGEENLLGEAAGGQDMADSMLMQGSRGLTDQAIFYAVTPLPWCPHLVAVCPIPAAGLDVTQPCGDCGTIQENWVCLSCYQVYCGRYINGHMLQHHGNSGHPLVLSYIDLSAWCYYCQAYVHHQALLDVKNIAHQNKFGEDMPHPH

Row | Structure (SMILES) | inhibition
1 | CNC(=O)c1cc2c(cn1)[nH]c1ccccc12 | 15.7%
2 | CC(C)C[C@@H](NC(=O)OCC1c2ccccc2-c2ccccc21)C(=O)O | 3.37%
3 | N#Cc1cccc(C(=O)Nc2cc(-c3ccccc3)nn2-c2ccccc2)c1 | 12.2%
4 | O=c1cc(N2CCN(c3cccc(C(F)(F)F)c3)CC2)[nH]c(=O)n1C1CCCCC1 | -1.42%
5 | NS(=O)(=O)c1ccc(NC(=O)Nc2ccc(F)cc2)cc1 | 0.46%
6 | Oc1cccc(O)c1 | 5.02%
7 | CCNC(=O)/C=C/c1cccc(Br)c1 | 11.1%
8 | c1ccc2[nH]c(-c3cscn3)nc2c1 | 84.5%
9 | COc1cc2ncnc(Nc3cccc(Br)c3)c2cc1OC | -6.11%
10 | CCNC(=O)NS(=O)(=O)c1sc(CC(C)C)cc1-c1ccc(Cn2c(-c3ccccc3)nc(OC)c2C=O)cc1 | -1.89%
11 | O=C(NCC(=O)N1CCCCC1)Nc1ccc2nnsc2c1 | 4.96%
12 | O=C(O)c1cnn(-c2nc3cc(OC(F)(F)F)c(Cl)cc3[nH]2)c1 | 95.9%
13 | NC(=O)c1ccc([N+](=O)[O-])cc1Cl | 3.17%
14 | Cc1ncc(CO)c(/C=N/NC(=O)c2ccncc2)c1O | -0.7%
15 | CC[C@@H](Nc1c(Nc2cccc(C(=O)N(C)C)c2O)c(=O)c1=O)c1ccc(C)o1 | -5.03%
16 | CSc1ccc([C@H]2CN3CCC[C@H]3c3ccccc32)cc1 (racemic) | -1.09%
17 | N=C(N)NCCC[C@H](N)C(=O)NCC(=O)N[C@@H](CC(=O)O)C(=O)N[C@@H](CO)C(=O)O | 5.37%
18 | CC(C)Cc1ccc([C@@H](C)C(=O)NS(C)(=O)=O)cc1 | -2.75%
19 | NS(=O)(=O)c1ccc(S(=O)(=O)Nc2cccc3c(Cl)c[nH]c23)cc1 | 79.5%
20 | COc1ccc(-c2coc3cc(O)ccc3c2=O)cc1 | 62.6%
21 | Cn1cc(/C=C2/C(=O)Nc3cccnc32)c2ccccc21 | 66.2%
22 | CCc1nc(C(N)=O)c(Nc2ccc(N3CCC(N4CCN(C)CC4)CC3)c(OC)c2)nc1NC1CCOCC1 | 0.8%
23 | N[C@@H](C(=O)O)c1ccc(O)c(C(=O)O)c1 | -2.24%
24 | O=C(Nc1ccc(Cl)cc1)Nc1cccc(-c2cccc(N3CCCC3)n2)c1 | -4.23%
25 | O=C1Nc2ccccc2/C1=C1/Nc2ccccc2/C1=N\O | 36.4%

Row | Structure (SMILES) | inhibition
26 | Cc1ccc(-c2ncn(-c3ccc(Nc4nccc(-c5cccc(N6CCOCC6)c5)n4)cc3)n2)cn1 | 14.5%
27 | Nc1cc2c3ccccc3ccc2c2ccccc12 | 23.6%
28 | C/C(O)=C(\C#N)C(=O)Nc1ccc(C(F)(F)F)cc1 | 98.6%
29 | CN(C)CC(O)Cn1c2ccc(Br)cc2c2cc(Br)ccc21 (centres undefined) | -0.45%
30 | Cn1c(NCCN(CCO)CCCc2ccc([N+](=O)[O-])cc2)cc(=O)n(C)c1=O | -7.89%
31 | COc1cccc(-c2cc(=O)c3ccccc3o2)c1N | 90%
32 | O=C1COc2nccc(-c3ccccc3F)c2CN1Cc1cc(C(F)(F)F)cc(C(F)(F)F)c1 | -5.84%
33 | O=C(Nc1c(-c2cccs2)nc2ccccn12)c1ccc(Cl)cc1 | -6.19%
34 | O=C(N/N=C/c1ccc(O)c(O)c1)c1cc2ccccc2cc1O | 32.8%
35 | Cc1ccc(-c2ccc(F)cc2COc2ccc(CCC(=O)O)cc2)cc1 | 2.57%
36 | CSC1SC[C@H]2C(=O)N(C)[C@@H](C(C)C)C(=O)OC[C@@H](NC(=O)c3cnc4ccccc4n3)C(=O)N[C@@H](C)C(=O)N(C)[C@@H]1C(=O)N(C)[C@@H](C(C)C)C(=O)OC[C@@H](NC(=O)c1cnc3ccccc3n1)C(=O)N[C@@H](C)C(=O)N2C (some centres undefined) | -2.22%
37 | CC(C)[C@H](C(=O)Nc1ccc(C(=O)NO)cc1)c1ccccc1 | 98%
38 | CC(=O)Nc1ccc(C(=O)Nc2ccccc2N)cc1 | 0.93%
39 | CN(C)Cc1c(C(=O)NCCOc2ccc(C(=O)NO)cc2)oc2ccccc12 | 97.9%
40 | Oc1ccc(/C=C/c2cc(O)cc(O)c2)cc1 | 85.4%
41 | CC(C)(Sc1ccncc1-c1ccc(C#N)c2ccccc12)C(=O)O | 2.75%
42 | CCOC(=O)c1cc2ccc(O)cc2oc1=O | 86.3%
43 | O=C(NCc1ccc(F)cc1)N1CCN2C(=O)OC(c3ccccc3)(c3ccccc3)C2C1 (centres undefined) | -3.2%
44 | N#Cc1c(N)nc(SCc2ncc[nH]2)c(C#N)c1-c1ccc(O)cc1 | 4.89%
45 | COc1ccc2c(c1)C(C(=O)N(Cc1ccc(N(C)C)cc1)c1ccc(C(C)C)cc1)CCC2 (centres undefined) | -3.38%
46 | O[C@H]1CC[C@H](Nc2ncc3nc(Nc4c(F)cc(F)cc4F)n([C@H]4CCOC4)c3n2)CC1 | -4.44%
47 | C[C@H](NCc1ccc(OCc2ccccc2F)cc1)C(N)=O | 69.9%
48 | O=C1c2ccccc2C(=O)C1c1ccc(Br)cc1 | 86.8%
49 | CCCCCCCCCCCCCCCC[n+]1ccn(Cc2ccccc2)c1C | -2.57%
50 | N=C(N)c1ccc(/N=N/Nc2ccc(C(=N)N)cc2)cc1 | -8.86%

Row | Structure (SMILES) | inhibition
51 | CC(C)(C)C1CCc2c(sc(NC(=O)c3ccco3)c2C(=O)O)C1 (centres undefined) | -1.94%
52 | O=C(c1ccc(/C=C/c2n[nH]c3ccccc23)cc1)N1CCNCC1 | 98%
53 | Clc1cccc(/C=N/C=N/c2cccc(Cl)c2)c1 | 1.42%
54 | FC(F)(F)c1cc(NC(=S)Nc2ccc(Br)cc2-c2nnn[nH]2)cc(C(F)(F)F)c1 | 67.5%
55 | O=C(Cc1ccc(-c2ccccc2)cc1)Nc1ccccn1 | 44.2%
56 | O=C(CN1C(=O)C2(CCCC2)NC[C@H]1c1cc(F)cc(F)c1)Nc1ccc2c(c1)C[C@@]1(C2)C(=O)Nc2ncccc21 | -4.92%
57 | CCOC(=O)[C@@]1(CCCCCCOc2ccc(Cl)cc2)CO1 | -2.98%
58 | CCN(CC)c1ccc(/C=N/NC(=O)c2ccc(O)cc2)cc1 | 49.5%
59 | N#Cc1ccc(-c2ccc(S(=O)(=O)Nc3cccc(N)n3)cc2)cc1 | 2.23%
60 | COc1cc(C(=O)NC2CCCNC2)cc(OC)c1OC (centres undefined) | -2.46%
61 | Nc1c2ccccc2nc2ccccc12 | 4.21%
62 | CSc1ccc(OCc2ncc([N+](=O)[O-])n2C)cc1 | 20.2%
63 | COc1ccc(Oc2c(Cl)cnn(C3c4ccccc4-c4ccccc43)c2=O)cc1 | 3.12%
64 | C/C(=N\NC(=O)C(NC(=O)c1ccccc1)c1n[nH]c(=O)c2ccccc12)c1cccc(Br)c1 (centres undefined) | 0.86%
65 | O=C(NCCO)c1cc(C(=O)NCCO)cc(C(=O)NCCO)c1 | -2.63%
66 | CC(C)(C)c1cc(C(=O)/C=C/c2ccc(C(=O)O)cc2)cc(C(C)(C)C)c1 | 2.42%
67 | Cc1cc(SCc2sc(-c3ccc(C(F)(F)F)cc3)nc2C)ccc1OCC(=O)O | 3.31%
68 | CC#C[C@@H](CC(=O)O)c1ccc(OCc2cccc(-c3ccc(C(F)(F)F)cc3)c2)cc1 | 5.76%
69 | Cn1c(-c2ccccc2)nnc1S(C)(=O)=O | -7.28%
70 | CCCCNc1ncc(-c2ccc(CN3CCOCC3)cn2)c(N[C@H]2CC[C@H](O)CC2)n1 | -9.04%
71 | CCN(c1ccccc1)c1cc(NC)[n+](C)c(C)n1 | -1.77%
72 | Nc1nc(N)c2nc(-c3cccc(O)c3)cnc2n1 | 66.2%
73 | CC(=O)Oc1ccccc1C(=O)Nc1ccccc1 | 24.1%
74 | O=S1(=O)N[C@H]2CCCN2c2ccccc21 | -6.18%
